An excerpt weighted towards active compounds, which were near 12% of everything screened.
JMJD2A Tudor inh: blocks the human JMJD2A Tudor domain | Potency, µM (top dose mostly 114 µM), hits mostly inhibitors | O75164 | AlphaScreen JMJD2A-Tudor / H3K4me3 peptide binding | 4.4% of 390,000 active | AID 504339; further: nearly all actives have a fitted effect of over 50% in size
BAZ2B inh: blocks human BAZ2B; Q9UIF8; AlphaScreen BAZ2B-H3K14Ac peptide displacement; Potency, µM (highest dose often 114 µM), usual class: inhibitors; 4.4% of 360,000 active; further: nearly all actives have a fitted effect of over 60% in size
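AlphaScreen luminescence quantifies BAZ2B engagement of H3K14Ac peptide; the protein and biotinylated peptide are both at 50 nM final, buffer PBS pH 7.4 with 0.01% Tween-20, all steps at room temperature.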
L3MBTL1 block: blocks human L3MBTL1. AlphaScreen L3MBTL1–H3K9me1 peptide binding. AID 485360. Potency, µM (highest dose often 57.1 µM), usual class: inhibitors. 0.66% of 230,000 active. Q9Y468; further: nearly all actives have a fitted effect of over 60% in size
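Displacement of a biotinylated histone H3(1-15) peptide monomethylated at Lys9 (75 nM) from L3MBTL1 (50 nM) was measured by AlphaScreen after a 30 min room-temperature compound incubation; cefsulodin titration served as intraplate control.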
G9a inh: blocks human histone lysine methyltransferase G9a; Q96KQ7; G9a H3K9 monomethylation, AlphaScreen, 2 h; Potency, µM (highest dose often 102 µM), hits mostly inhibitors; 8.8% of 350,000 active; AID 504332; further: nearly all actives have a fitted effect of over 75% in size
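Using a bead-based AlphaScreen, monomethylated H3K9 product from 2 h room-temperature reactions (G9a 20 nM, peptide 500 nM, SAM 20 uM) was detected with 0.5 ug/mL rabbit anti-H3K9me1 antibody.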
Sfp PPTase inh: blocks B. subtilis Sfp PPTase activity; Q9F4F7; Biochemical Sfp PPTase activity, qHTS; Potency, µM, hits mostly inhibitors; 3.5% of 310,000 active; AID 1490;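 further: the enzyme is Sfp with the accession as filed and its product quenches rhodamine fluorescence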
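After 15 min at room temperature with compound, 15 nM Sfp received 5 uM rhodamine-CoA plus 12.5 uM BHQ-2-ybbR (50 mM Hepes pH 7.6, 10 mM MgCl2). Rate came from the fluorescence difference over 30 min, ex 525/em 598 nm.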
HP1b binding inh: blocks HP1-beta chromodomain binding to methylated histone tails; P83916; AlphaScreen HP1-beta / biotin-H3K9me3 peptide binding; Potency, µM (top dose mostly 114 µM), hits mostly inhibitors; 0.56% of 390,000 active; AID 540317; further: nearly all actives have a fitted effect of over 70% in size
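AlphaScreen: HP1-beta (50 nM) preformed 30 min with biotin-H3(1-18)K9me3 peptide (50 nM) in PBS pH 7.4, 0.01% Tween-20. Compound added for 30 min at RT, then streptavidin donor/nickel chelate acceptor beads (10 ug/mL) for 30 min.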
A number is an active result; – = inactive; ? = inconclusive; · = no result given; [ ] = remark or other dose. The call rests on the fitted dose curve; in most records, active means well fitted curve in the direction sought with a large enough effect; inconclusive means small, poorly fitted or top-dose-only effect, or another doubt; inactive means no such curve, though single readings can be large; an effect the other way counts as inactive or inconclusive.

SMILES | JMJD2A Tudor inh | BAZ2B inh | L3MBTL1 block | G9a inh | Sfp PPTase inh | HP1b binding inh
Cc1c(N=C2SCC(=O)N2/N=C\c2ccc(Br)cc2)c(=O)n(-c2ccccc2)n1C | ? | – | – | – | – | –
CN1CCN(CC(O)COc2ccc(OCC(O)CN3CCN(C)CC3)cc2)CC1 (stereo not given) | – | – | – | – | – | –
CCn1c2ccccc2c2cc(CN3CCN(Cc4cc(OC)ccc4O)CC3)ccc21 | 1µM | 20µM | – | 10µM | 50µM | ?
CCCCCCc1cc2cc(-c3nnc(-c4cccc(Cl)c4)o3)c(=O)oc2cc1O | – | – | · | – | · | –
Cc1ccc(CS(=O)(=O)c2ncc(Cl)c(C(=O)Nc3nnc(C(C)C)s3)n2)cc1 | ? | – | · | 45µM | ? | –
CC(C)CCC(CCNCc1ccccn1)c1ccc2c(c1)OCO2 (stereo not given) | 40µM | 56µM | · | 16µM | – | –
O=C(COC(=O)c1ccc(=O)[nH]c1)Nc1cccc(S(=O)(=O)N2CCOCC2)c1 | – | – | – | ? | – | –
N#Cc1ccccc1NS(=O)(=O)c1cc2c3c(c1)CCN3C(=O)CC2 | – | – | – | ? | · | –
COc1cc(NC(c2ccccc2)c2ccccc2)cc(OC)c1OC | – | 45µM | – | 40µM | – | –
CCOc1ccccc1NC(=O)CN1CCN(Cc2ccccc2)CC1 | – | – | · | – | – | –
N#CC1=C(N)SC(N)=C(C#N)C1C1C=CCCC1 (stereo not given) | – | – | – | ? | 40µM | –
COc1ccc(C2c3c(-c4c(C)cc(C)cc4O)n[nH]c3C(=O)N2Cc2ccco2)cc1 (stereo not given) | ? | ? | · | – | · | –
O=C(C1CCC1)N1CCN(S(=O)(=O)c2ccc(F)cc2)CC1 | – | 79µM | – | –[0.501 µM] | · | –
COc1cc(/C=C(\C#N)C(=O)Nc2cccc(C(=O)O)c2)ccc1OCc1ccc(Cl)cc1 | ? | 44.7µM | · | – | – | –
O=C(Nc1nc2c(s1)CCCC2)c1cc(-c2ccccc2)nc2ccccc12 | – | – | – | 12.6µM | – | –
COc1ccc(NS(=O)(=O)c2cc(NC(=O)c3ccco3)ccc2N2CCCC2)cc1 | – | – | – | 39.8µM | – | –
COc1ccc(N2CCN(C(=O)CN3C(=O)NC4(CCCc5ccccc54)C3=O)CC2)cc1 (stereo not given) | – | – | – | 40µM | · | –
COc1ccc(-n2cnc3cc(NCc4cccs4)ccc32)cc1 | –[11.4 µM] | 18µM | ? | ? | – | 40µM
CC1c2ccccc2SC(CCCN(C)C)c2ccccc21 (stereo not given) | – | – | – | 56µM | 45µM | –
COc1ccccc1C1/C(=C(\O)c2ccc3c(c2)OCCO3)C(=O)C(=O)N1CCCn1ccnc1 (stereo not given) | – | ? | · | 40µM | – | –
CCCCc1ccc(-n2nc3cc(Cl)c(NC(=O)c4ccc(OC)cc4)cc3n2)cc1 | – | – | · | – | · | –
CCCCCCCNS(=O)(=O)c1cccc2c(Cl)cccc12 | · | · | · | · | – | ·
O=C(CCc1nnc(COc2ccccc2)o1)NCc1ccc(Cl)s1 | – | – | – | – | – | –
COc1ccc(CNC(=O)c2sc3nc4n(c(=O)c3c2C)CCCCC4)cc1 | 89µM | 16µM | · | 14µM | · | –
Cc1cc[n+](-c2[nH]c(=O)sc2/C=N/N=C(\[O-])c2ccccc2)cc1 | ? | 50.1µM | ? | – | ? | –
SMILES | JMJD2A Tudor inh | BAZ2B inh | L3MBTL1 block | G9a inh | Sfp PPTase inh | HP1b binding inh
COc1ccccc1N1CCN(C(=O)c2sc3ncnc(N4CCN(c5ccccn5)CC4)c3c2C)CC1 | – | ? | · | – | – | –
CCN1C(=S)N[C@@H](CCc2ccccc2)C(C(=O)OC)=C1C | – | – | – | – | – | –
O=C(c1cc2ccccc2cc1O)N1CCN(c2ccccc2O)CC1 | ? | – | – | 45µM | · | –
OC(CNCCc1ccc(C(F)(F)F)cc1)COc1cccc2ccccc12 (stereo not given) | – | – | – | – | 25µM | –
CCn1c2c(c(=O)n3ncc(C(=O)Nc4cccc(Cl)c4C)c13)CN(Cc1ccc(OC)cc1)CC2 | ? | – | · | 14.1µM | · | –
CC(C)(C)N(CC#CCC(O)(c1ccccc1)c1ccccc1)CCO | 22.4µM | 79.4µM | – | 8.91µM | 39.8µM | –
C1CSC2(N1)C1CC3CC2CC(C1)C31NCCS1 (stereo not given) | – | – | – | ? | 20µM | –
O=C1C(c2c(O)[nH]c3ccccc23)=Nc2ccccc21 | – | – | · | – | – | –
COc1ccc(NC(=O)c2nnn(-c3ccc(C(C)C)cc3)c2C)c(OC)c1 | – | – | · | – | · | –

High-throughput results deposited in PubChem by National Center for Advancing Translational Sciences (NCATS).
